# Source: PubChem BioAssay AID743318 (Broad Institute, 2014)
# Potency and affinity values are given separately. The source made the active and inactive calls.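 How the source made its calls: active means cytotoxic signal drop whose half-maximal concentration is at most twice the top valid dose; inconclusive means flat drop between 30% and 70%, or poor fit; inactive means the rest.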
# Assay: A549 cell cytotoxicity, dose response, cytotoxicity control, plate reader, dry powder, set 7 (AID 743318)
# Settings: A549 viability, CellTiter-Glo ATP luminescence, 72 h; series mostly up to 26 µM
row,Compound,outcome
1,S=c1[nH]c2cccc(Cl)c2n1CCOc1ccccc1,inactive
2,Fc1ccc2[nH]c(=S)n(CCOc3ccccc3)c2c1,inactive
3,CC(C)(C)c1ccc(OCCn2cnc3ccccc32)cc1,inactive
4,Cc1cccc(OCCn2c(=S)[nH]c3c(F)cccc32)c1,inactive
5,Cc1ccc(OCCn2c(C)nc3ccccc32)cc1,inactive
6,CC(C)c1ccccc1OCCn1c(=S)[nH]c2ccccc21,inactive
7,Cc1ccc(OCCn2c(=S)[nH]c3ccccc32)c(C)c1,inactive
8,Fc1ccc(OCCn2c(=S)[nH]c3ccccc32)cc1,inactive
9,Fc1cccc(OCCn2c(=S)[nH]c3ccccc32)c1,inactive
10,Cc1ccccc1OCCn1c(=S)[nH]c2ccccc21,inactive
11,Cc1ccc(OCCn2cnc3ccccc32)c(C(C)C)c1,inactive
12,Cc1ccc(C)c(OCCn2c(=S)[nH]c3ccccc32)c1,inactive
13,Cc1cccc(OCCn2c(=S)[nH]c3ccccc32)c1C,inactive
14,Cc1ccc(C(C)C)c(OCCn2c(CO)nc3ccccc32)c1,inactive
15,Cc1cccc(OCCn2c(=S)[nH]c3ccccc32)c1,inactive
16,CC(C)c1ccccc1NCCn1c(=S)[nH]c2ccccc21,inactive
17,Cc1ccc(OCCn2c(=S)[nH]c3ccccc32)c(C(C)C)c1,inactive
18,CC(C)c1ccc(OCCn2c(=S)[nH]c3ccccc32)cc1,inactive
19,Cc1ccc(C(C)C)c(OCCn2c(=S)[nH]c3cccc(Cl)c32)c1,inactive
20,COc1ccc(OCCn2c(=S)[nH]c3ccccc32)cc1,inactive
21,Cc1ccc(C(C)C)c(OCCn2c(=S)[nH]c3c(Cl)cccc32)c1,inactive
